Inconclusive results are not listed. Calls of active or inactive are those of the source. Calls follow the shape of the dose curve; as a rule, active = well fitted inhibition curve with a large enough effect; inconclusive = small, poorly fitted or top-dose-only effect; inactive = flat fitted curve, though single readings scatter.
What was measured:
Experiment in all cases: qHTS profiling for inhibitors of Plasmodium falciparum proliferation (AID 504749); also: nearly all actives have a fitted effect of over 60% in size
CP256 = settings: P. falciparum in erythrocytes, SYBR Green DNA, 72 h; series mostly up to 12.8 µM
Outline: (§1)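 SYBR Green fluorescence (ex 485 nm, em 535 nm) reports parasite DNA after 72 h compound exposure of infected red cells at 0.3% parasitemia, 2.5% hematocrit; signal normalized to 0.29 uM artemisinin and vehicle wells.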

CP260 = settings: P. falciparum in erythrocytes, SYBR Green DNA, 72 h; series mostly up to 12.8 µM
Outline: as §1

CP262 = settings: P. falciparum in erythrocytes, SYBR Green DNA, 72 h; series mostly up to 12.8 µM
Outline: as §1

CP265 = settings: P. falciparum in erythrocytes, SYBR Green DNA, 72 h; series mostly up to 12.8 µM
Outline: as §1

CP266 = settings: P. falciparum in erythrocytes, SYBR Green DNA, 72 h; series mostly up to 28.7 µM
Outline: as §1

CP268 = settings: P. falciparum in erythrocytes, SYBR Green DNA, 72 h; series mostly up to 12.8 µM
Outline: as §1

CP269 = settings: P. falciparum in erythrocytes, SYBR Green DNA, 72 h; series mostly up to 12.8 µM
Outline: as §1

CP286 = settings: P. falciparum in erythrocytes, SYBR Green DNA, 72 h; series mostly up to 12.8 µM
Outline: as §1

CP291 = settings: P. falciparum in erythrocytes, SYBR Green DNA, 72 h; series mostly up to 12.8 µM
Outline: as §1

CP297 = settings: P. falciparum in erythrocytes, SYBR Green DNA, 72 h; series mostly up to 12.8 µM
Outline: as §1

CP305 = settings: P. falciparum in erythrocytes, SYBR Green DNA, 72 h; series mostly up to 12.8 µM
Outline: as §1

CP315 = settings: P. falciparum in erythrocytes, SYBR Green DNA, 72 h; series mostly up to 12.8 µM
Outline: as §1

CP325 = settings: P. falciparum in erythrocytes, SYBR Green DNA, 72 h; series mostly up to 12.8 µM
Outline: as §1

CP329 = settings: P. falciparum in erythrocytes, SYBR Green DNA, 72 h; series mostly up to 12.8 µM
Outline: as §1

CP335 = settings: P. falciparum in erythrocytes, SYBR Green DNA, 72 h; series mostly up to 12.8 µM
Outline: as §1

DFO2036 = settings: P. falciparum in erythrocytes, SYBR Green DNA, 72 h; series mostly up to 12.8 µM
Outline: as §1

DIV14 = settings: P. falciparum in erythrocytes, SYBR Green DNA, 72 h; series mostly up to 12.8 µM
Outline: as §1

DIV17 = settings: P. falciparum in erythrocytes, SYBR Green DNA, 72 h; series mostly up to 12.8 µM
Outline: as §1

DIV30 = settings: P. falciparum in erythrocytes, SYBR Green DNA, 72 h; series mostly up to 12.8 µM
Outline: as §1

Dd2 = settings: P. falciparum in erythrocytes, SYBR Green DNA, 72 h; series mostly up to 12.8 µM
Outline: as §1

ECU = settings: P. falciparum in erythrocytes, SYBR Green DNA, 72 h; series mostly up to 12.8 µM
Outline: as §1

FAB9 = settings: P. falciparum in erythrocytes, SYBR Green DNA, 72 h; series mostly up to 12.8 µM
Outline: as §1

GB4 = settings: P. falciparum in erythrocytes, SYBR Green DNA, 72 h; series mostly up to 12.8 µM
Outline: as §1

HB3 = settings: P. falciparum in erythrocytes, SYBR Green DNA, 72 h; series mostly up to 12.8 µM
Outline: as §1

ICS = settings: P. falciparum in erythrocytes, SYBR Green DNA, 72 h; series mostly up to 12.8 µM
Outline: as §1

JCK = settings: P. falciparum in erythrocytes, SYBR Green DNA, 72 h; series mostly up to 12.8 µM
Outline: as §1

N140 = settings: P. falciparum in erythrocytes, SYBR Green DNA, 72 h; series mostly up to 12.8 µM
Outline: as §1

P93_24 = settings: P. falciparum in erythrocytes, SYBR Green DNA, 72 h; series mostly up to 12.8 µM
Outline: as §1

P94_40 = settings: P. falciparum in erythrocytes, SYBR Green DNA, 72 h; series mostly up to 12.8 µM
Outline: as §1

PAD = settings: P. falciparum in erythrocytes, SYBR Green DNA, 72 h; series mostly up to 12.8 µM
Outline: as §1

PC15 = settings: P. falciparum in erythrocytes, SYBR Green DNA, 72 h; series mostly up to 12.8 µM
Outline: as §1

PC26 = settings: P. falciparum in erythrocytes, SYBR Green DNA, 72 h; series mostly up to 12.8 µM
Outline: as §1

PC49 = settings: P. falciparum in erythrocytes, SYBR Green DNA, 72 h; series mostly up to 12.8 µM
Outline: as §1

SC27B = settings: P. falciparum in erythrocytes, SYBR Green DNA, 72 h; series mostly up to 12.8 µM
Outline: as §1

TAB109 = settings: P. falciparum in erythrocytes, SYBR Green DNA, 72 h; series mostly up to 12.8 µM
Outline: as §1

TAB113 = settings: P. falciparum in erythrocytes, SYBR Green DNA, 72 h; series mostly up to 12.8 µM
Outline: as §1

TAB165 = settings: P. falciparum in erythrocytes, SYBR Green DNA, 72 h; series mostly up to 12.8 µM
Outline: as §1

W2 = settings: P. falciparum in erythrocytes, SYBR Green DNA, 72 h; series mostly up to 12.8 µM
Outline: as §1

Measured: Potency

Cn1c(=O)c2c(ncn2C[C@@H](O)CO)n(C)c1=O
inactive: all assays above
